# Test system: HeLa MZ
# Assay: filipin (cholesterol) integrated intensity within LBPA endosomes, Z-score; higher = more cholesterol in LBPA endosomes
# Conditions: compound concentration in added solution (µM; 5 µl added to 20 µl cells): 10; 18 h
# Summary of the method: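 In duplicate 384-well imaging plates, 3,500 HeLa MZ or A431 cells in 20 µl per well were seeded onto 5 µl of 10 µM compound solution. The cells were incubated for 18 h, fixed in 4% PFA and stained with 6C4 anti-LBPA antibody, filipin, propidium iodide and CellTracker green before four 20× images were acquired per well. Values are AcuityXpress-normalised Z-scores of per-cell integrated LBPA or filipin intensity, obtained by MetaXpress segmentation over the whole cell or in LBPA endosomes.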
row,Structure (SMILES),filipin (z-score)
1,CCCC(C)(COC(N)=O)COC(=O)NC(C)C (stereo not drawn) [Carisoprodol],-0.604
2,CO[C@]12C[C@@H](COC(=O)c3cncc(Br)c3)CN(C)[C@@H]1Cc1cn(C)c3cccc2c13 [Nicergoline],0.446
3,NC(=O)C[S+]([O-])C(c1ccccc1)c1ccccc1 (stereo not drawn) [Modafinil],-0.453

# From the supplement of paper PMC6607015
